Experiments:
[1] = target: T1, Tyrosine-protein kinase ITK/TSK (Homo sapiens) (UniProt Q08881); details: at 1 µM;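 note: values are mean percent inhibition of ITK from the GSK PKIS screen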
T1 sequence (whole entry): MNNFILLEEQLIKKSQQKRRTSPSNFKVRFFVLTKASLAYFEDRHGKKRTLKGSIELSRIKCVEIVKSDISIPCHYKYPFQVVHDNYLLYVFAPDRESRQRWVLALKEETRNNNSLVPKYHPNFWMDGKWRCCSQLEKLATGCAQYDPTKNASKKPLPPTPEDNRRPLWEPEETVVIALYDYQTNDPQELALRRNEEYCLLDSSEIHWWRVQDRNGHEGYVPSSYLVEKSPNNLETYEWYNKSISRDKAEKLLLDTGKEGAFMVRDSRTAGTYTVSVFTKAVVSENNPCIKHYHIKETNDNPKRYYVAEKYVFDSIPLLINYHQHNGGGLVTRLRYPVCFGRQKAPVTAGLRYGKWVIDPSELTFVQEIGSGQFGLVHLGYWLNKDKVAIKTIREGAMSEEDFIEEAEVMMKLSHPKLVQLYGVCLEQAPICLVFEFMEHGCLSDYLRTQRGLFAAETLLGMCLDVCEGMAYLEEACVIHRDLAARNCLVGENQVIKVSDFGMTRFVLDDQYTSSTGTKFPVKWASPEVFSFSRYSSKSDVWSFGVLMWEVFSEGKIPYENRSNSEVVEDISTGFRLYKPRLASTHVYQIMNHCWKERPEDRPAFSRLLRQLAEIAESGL

[2] = target: Tyrosine-protein kinase JAK1 (Homo sapiens) (UniProt P23458); details: at 0.1 µM
[3] = target: Tyrosine-protein kinase JAK1 (Homo sapiens) (UniProt P23458); details: at 1 µM
[4] = target: Tyrosine-protein kinase JAK2 (Homo sapiens) (UniProt O60674); details: at 0.1 µM
Chain of Tyrosine-protein kinase JAK2 (Homo sapiens) (O60674 whole entry): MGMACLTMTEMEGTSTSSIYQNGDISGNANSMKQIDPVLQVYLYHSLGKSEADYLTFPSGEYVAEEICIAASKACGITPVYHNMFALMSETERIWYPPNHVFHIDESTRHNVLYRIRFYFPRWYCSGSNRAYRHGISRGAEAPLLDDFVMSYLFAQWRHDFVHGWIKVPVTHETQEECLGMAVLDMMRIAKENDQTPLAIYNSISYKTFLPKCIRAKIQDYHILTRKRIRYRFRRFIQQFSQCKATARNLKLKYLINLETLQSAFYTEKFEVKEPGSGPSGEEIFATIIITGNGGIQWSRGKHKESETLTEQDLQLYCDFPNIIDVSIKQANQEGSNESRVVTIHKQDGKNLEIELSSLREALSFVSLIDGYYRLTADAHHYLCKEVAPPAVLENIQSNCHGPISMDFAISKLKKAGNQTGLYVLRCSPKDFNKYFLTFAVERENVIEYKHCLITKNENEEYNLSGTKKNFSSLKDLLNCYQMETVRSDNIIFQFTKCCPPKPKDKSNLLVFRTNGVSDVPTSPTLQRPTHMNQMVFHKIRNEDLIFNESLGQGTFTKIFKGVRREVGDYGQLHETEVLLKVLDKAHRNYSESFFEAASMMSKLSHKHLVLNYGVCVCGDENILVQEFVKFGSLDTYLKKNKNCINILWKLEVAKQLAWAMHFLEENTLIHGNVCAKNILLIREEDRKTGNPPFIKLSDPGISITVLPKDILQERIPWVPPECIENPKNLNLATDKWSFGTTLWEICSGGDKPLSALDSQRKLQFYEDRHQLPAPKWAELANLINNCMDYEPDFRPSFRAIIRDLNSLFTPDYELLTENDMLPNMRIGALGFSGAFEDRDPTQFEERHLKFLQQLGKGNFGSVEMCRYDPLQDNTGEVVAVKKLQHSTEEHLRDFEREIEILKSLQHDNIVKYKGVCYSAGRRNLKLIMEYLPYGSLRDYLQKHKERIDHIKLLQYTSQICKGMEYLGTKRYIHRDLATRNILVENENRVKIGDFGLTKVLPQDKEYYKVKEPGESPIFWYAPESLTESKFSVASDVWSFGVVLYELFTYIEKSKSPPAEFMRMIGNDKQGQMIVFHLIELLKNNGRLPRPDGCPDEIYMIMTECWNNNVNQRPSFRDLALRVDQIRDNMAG

[5] = target: Tyrosine-protein kinase JAK2 (Homo sapiens) (UniProt O60674); details: at 1 µM
[6] = target: T2, Tyrosine-protein kinase JAK3 (Homo sapiens) (UniProt P52333); details: at 0.1 µM
T2 sequence (whole entry): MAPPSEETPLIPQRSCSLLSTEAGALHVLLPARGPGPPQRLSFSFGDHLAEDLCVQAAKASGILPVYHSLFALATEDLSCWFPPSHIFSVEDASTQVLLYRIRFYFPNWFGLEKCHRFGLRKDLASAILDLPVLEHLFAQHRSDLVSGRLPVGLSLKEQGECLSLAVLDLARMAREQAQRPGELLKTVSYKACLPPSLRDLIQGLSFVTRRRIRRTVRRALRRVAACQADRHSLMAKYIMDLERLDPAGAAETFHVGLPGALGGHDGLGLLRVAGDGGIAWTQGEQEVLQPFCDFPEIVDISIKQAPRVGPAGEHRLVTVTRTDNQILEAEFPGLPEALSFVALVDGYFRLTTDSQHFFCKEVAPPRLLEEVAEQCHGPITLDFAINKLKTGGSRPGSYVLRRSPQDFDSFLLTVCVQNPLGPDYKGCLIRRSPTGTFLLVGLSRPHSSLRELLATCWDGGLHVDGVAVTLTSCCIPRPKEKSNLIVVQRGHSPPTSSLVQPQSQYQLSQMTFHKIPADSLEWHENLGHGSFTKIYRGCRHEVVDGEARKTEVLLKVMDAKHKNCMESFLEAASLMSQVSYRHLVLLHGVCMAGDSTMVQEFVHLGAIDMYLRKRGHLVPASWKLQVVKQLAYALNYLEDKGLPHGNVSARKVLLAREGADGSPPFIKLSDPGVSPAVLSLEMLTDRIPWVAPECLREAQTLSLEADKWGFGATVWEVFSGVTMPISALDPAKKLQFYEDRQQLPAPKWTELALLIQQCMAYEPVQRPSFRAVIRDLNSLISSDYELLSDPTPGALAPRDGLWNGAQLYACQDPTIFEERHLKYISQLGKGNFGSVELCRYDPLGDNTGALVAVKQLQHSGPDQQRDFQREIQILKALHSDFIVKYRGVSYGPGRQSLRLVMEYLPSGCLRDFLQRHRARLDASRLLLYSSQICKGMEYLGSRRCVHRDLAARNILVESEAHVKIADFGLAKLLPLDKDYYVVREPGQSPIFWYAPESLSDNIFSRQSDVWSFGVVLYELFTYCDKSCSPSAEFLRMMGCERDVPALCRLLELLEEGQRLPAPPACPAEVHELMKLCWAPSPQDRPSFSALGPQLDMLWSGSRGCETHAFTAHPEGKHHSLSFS

[7] = target: T2, Tyrosine-protein kinase JAK3 (Homo sapiens); details: at 1 µM
[8] = target: Vascular endothelial growth factor receptor 2 (Homo sapiens) (UniProt P35968); details: at 0.1 µM
Chain of Vascular endothelial growth factor receptor 2 (Homo sapiens) (P35968 whole entry): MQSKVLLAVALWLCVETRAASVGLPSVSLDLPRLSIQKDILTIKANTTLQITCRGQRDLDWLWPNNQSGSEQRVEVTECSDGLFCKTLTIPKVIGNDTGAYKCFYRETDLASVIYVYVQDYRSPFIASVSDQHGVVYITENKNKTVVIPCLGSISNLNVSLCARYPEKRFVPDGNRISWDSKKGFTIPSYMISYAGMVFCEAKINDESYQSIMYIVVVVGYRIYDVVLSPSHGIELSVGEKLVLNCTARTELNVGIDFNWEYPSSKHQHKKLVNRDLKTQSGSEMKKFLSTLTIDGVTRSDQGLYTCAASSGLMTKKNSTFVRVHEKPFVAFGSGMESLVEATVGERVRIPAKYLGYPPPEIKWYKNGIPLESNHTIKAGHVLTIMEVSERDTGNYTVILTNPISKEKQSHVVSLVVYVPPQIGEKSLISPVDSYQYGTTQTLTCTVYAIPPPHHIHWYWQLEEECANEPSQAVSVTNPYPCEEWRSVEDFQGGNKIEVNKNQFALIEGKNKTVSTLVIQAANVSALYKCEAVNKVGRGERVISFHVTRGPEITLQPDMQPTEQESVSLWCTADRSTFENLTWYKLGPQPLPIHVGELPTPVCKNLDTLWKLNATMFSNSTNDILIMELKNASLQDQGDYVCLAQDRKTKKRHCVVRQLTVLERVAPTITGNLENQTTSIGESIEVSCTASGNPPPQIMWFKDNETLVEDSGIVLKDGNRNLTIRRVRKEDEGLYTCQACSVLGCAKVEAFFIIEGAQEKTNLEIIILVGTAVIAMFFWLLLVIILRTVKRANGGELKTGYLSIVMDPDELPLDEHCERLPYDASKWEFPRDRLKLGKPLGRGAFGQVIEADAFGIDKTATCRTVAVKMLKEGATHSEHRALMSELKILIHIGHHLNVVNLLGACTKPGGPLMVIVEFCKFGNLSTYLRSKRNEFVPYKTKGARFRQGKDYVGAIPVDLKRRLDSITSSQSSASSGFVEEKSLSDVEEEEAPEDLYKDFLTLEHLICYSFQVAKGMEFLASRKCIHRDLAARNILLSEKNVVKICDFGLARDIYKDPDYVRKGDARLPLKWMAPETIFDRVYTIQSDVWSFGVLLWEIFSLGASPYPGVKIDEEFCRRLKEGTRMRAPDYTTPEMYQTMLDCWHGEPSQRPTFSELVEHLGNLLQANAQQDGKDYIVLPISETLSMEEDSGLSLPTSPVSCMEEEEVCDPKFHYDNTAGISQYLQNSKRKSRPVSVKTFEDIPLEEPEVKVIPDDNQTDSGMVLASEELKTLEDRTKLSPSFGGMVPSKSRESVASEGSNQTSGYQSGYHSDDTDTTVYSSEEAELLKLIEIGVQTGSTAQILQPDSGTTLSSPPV

[9] = target: Vascular endothelial growth factor receptor 2 (Homo sapiens) (UniProt P35968); details: at 1 µM
[10] = target: Mast/stem cell growth factor receptor Kit (Homo sapiens) (UniProt P10721); details: at 0.1 µM
Chain of Mast/stem cell growth factor receptor Kit (Homo sapiens) (P10721 whole entry): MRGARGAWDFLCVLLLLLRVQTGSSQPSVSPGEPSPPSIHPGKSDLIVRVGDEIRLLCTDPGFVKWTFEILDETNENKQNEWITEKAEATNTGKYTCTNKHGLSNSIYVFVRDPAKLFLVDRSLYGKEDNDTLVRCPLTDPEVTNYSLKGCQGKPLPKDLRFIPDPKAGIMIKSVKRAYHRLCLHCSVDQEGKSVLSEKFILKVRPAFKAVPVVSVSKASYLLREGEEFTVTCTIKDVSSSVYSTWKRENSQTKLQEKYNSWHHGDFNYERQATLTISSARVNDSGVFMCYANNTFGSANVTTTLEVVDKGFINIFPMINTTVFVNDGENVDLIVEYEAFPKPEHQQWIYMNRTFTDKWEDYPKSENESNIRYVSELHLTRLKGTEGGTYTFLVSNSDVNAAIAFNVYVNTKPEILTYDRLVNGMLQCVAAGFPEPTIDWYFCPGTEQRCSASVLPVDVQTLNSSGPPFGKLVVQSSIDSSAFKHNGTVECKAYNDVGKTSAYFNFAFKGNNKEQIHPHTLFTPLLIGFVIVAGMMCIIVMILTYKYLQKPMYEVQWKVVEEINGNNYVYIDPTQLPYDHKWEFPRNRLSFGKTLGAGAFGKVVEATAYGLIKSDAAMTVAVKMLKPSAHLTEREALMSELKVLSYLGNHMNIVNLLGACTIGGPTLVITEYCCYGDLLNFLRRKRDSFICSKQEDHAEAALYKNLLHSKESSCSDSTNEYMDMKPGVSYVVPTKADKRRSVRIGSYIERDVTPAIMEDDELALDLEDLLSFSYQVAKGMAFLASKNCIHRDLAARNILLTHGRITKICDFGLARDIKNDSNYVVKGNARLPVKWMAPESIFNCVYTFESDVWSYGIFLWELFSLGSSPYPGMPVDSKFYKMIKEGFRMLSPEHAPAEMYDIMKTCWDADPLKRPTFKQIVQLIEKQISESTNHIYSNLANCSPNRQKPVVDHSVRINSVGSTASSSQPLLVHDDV

[11] = target: Mast/stem cell growth factor receptor Kit (Homo sapiens) (UniProt P10721); details: at 1 µM
[12] = test system: Mast/stem cell growth factor receptor Kit (Homo sapiens), P10721 [D816V]; details: at 0.1 µM
Chain of Mast/stem cell growth factor receptor Kit (Homo sapiens), P10721 [D816V] (P10721 whole entry D816V): as the sequence (P10721 whole entry) above, with D816V counted along it

[13] = test system: Mast/stem cell growth factor receptor Kit (Homo sapiens), P10721 [D816V]; details: at 1 µM
[14] = test system: Mast/stem cell growth factor receptor Kit (Homo sapiens), P10721 [T670I]; details: at 0.1 µM
Chain of Mast/stem cell growth factor receptor Kit (Homo sapiens), P10721 [T670I] (P10721 whole entry T670I): as the sequence (P10721 whole entry) above, with T670I counted along it

[15] = test system: Mast/stem cell growth factor receptor Kit (Homo sapiens), P10721 [T670I]; details: at 1 µM
[16] = test system: Mast/stem cell growth factor receptor Kit (Homo sapiens), P10721 [V560G]; details: at 0.1 µM
Chain of Mast/stem cell growth factor receptor Kit (Homo sapiens), P10721 [V560G] (P10721 whole entry V560G): as the sequence (P10721 whole entry) above, with V560G counted along it

[17] = test system: Mast/stem cell growth factor receptor Kit (Homo sapiens), P10721 [V560G]; details: at 1 µM
[18] = target: Tyrosine-protein kinase Lck (Homo sapiens) (UniProt P06239); details: at 0.1 µM
Chain of Tyrosine-protein kinase Lck (Homo sapiens) (P06239 2-509 limits assumed): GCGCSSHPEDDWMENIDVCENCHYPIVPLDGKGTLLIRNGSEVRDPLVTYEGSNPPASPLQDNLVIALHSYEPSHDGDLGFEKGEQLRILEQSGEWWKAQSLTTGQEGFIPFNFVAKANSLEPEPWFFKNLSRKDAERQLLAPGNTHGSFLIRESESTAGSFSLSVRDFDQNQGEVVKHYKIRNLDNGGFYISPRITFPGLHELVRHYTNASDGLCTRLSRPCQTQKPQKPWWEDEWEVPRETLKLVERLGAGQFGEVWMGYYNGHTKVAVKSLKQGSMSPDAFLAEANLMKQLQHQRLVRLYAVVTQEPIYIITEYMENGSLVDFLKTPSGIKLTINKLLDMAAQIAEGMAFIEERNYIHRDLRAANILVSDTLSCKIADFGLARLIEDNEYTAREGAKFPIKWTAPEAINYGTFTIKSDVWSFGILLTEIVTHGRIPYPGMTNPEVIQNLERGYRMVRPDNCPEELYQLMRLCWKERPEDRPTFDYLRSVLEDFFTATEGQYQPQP

[19] = target: Tyrosine-protein kinase Lck (Homo sapiens) (UniProt P06239); details: at 1 µM
[20] = target: Leukocyte tyrosine kinase receptor (Homo sapiens) (UniProt P29376); details: at 0.1 µM
Chain of Leukocyte tyrosine kinase receptor (Homo sapiens) (P29376 whole entry): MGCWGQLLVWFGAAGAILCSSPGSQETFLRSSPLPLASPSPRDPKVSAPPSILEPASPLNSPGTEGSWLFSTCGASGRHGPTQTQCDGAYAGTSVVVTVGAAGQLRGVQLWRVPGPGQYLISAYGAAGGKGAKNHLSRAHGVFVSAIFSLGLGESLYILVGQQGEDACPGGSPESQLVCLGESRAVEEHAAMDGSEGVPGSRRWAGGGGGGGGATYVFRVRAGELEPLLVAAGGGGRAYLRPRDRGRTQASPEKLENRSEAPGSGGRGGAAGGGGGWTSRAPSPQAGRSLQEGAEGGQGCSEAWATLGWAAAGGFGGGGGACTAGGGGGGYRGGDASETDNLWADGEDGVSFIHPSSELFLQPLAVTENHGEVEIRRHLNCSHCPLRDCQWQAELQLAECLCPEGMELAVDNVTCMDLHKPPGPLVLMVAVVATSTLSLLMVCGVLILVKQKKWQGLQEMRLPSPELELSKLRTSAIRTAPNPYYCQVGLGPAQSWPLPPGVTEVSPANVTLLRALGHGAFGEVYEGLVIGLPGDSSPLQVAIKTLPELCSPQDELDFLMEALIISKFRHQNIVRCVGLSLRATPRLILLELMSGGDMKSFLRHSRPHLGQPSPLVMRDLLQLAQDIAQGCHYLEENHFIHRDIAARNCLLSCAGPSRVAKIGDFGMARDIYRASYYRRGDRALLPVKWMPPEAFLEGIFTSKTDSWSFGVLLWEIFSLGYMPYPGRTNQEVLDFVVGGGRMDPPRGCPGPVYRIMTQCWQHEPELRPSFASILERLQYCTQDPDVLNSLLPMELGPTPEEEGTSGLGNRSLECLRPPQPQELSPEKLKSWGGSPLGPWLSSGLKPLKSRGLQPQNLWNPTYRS

SMILES	inhibition [1] [%]	inhibition [2] [%]	inhibition [3] [%]	inhibition [4] [%]	inhibition [5] [%]	inhibition [6] [%]	inhibition [7] [%]	inhibition [8] [%]	inhibition [9] [%]	inhibition [10] [%]	inhibition [11] [%]	inhibition [12] [%]	inhibition [13] [%]	inhibition [14] [%]	inhibition [15] [%]	inhibition [16] [%]	inhibition [17] [%]	inhibition [18] [%]	inhibition [19] [%]	inhibition [20] [%]
Fc1ccc(-c2ncn(CCCN3CCOCC3)c2-c2ccncc2)cc1	1.2	1.72	-1.2	-0.43	0.65	0.1	1.07	-0.88	1	-3.23	-0.81	0.65	-1.66	-0.29	-2.16	2.57	0.03	0.17	3.45	0.08
COc1cc(N2CCN(C(C)C)CC2)ccc1Nc1nc(Nc2ccc(F)cc2C(=O)NC[C@@H](O)CO)c2cc[nH]c2n1	-1.4	3.78	12.3	0.29	1.56	-5.03	-8.11	5.49	8.49	4.46	6.9	4.14	7.71	3.52	4.77	-2.07	-1.61	-1.06	-2.81	55.2
Fc1ccc(-c2ncn(C3CCNCC3)c2-c2ccnc(Oc3ccc(Oc4ccccc4)cc3)n2)cc1	2.41	1.18	1.84	2.34	3.84	1.04	0.1	2.97	10.7	2.94	6.51	2.38	2.59	1.59	1.82	-2.65	-3.42	4.01	4.76	3.78
CCc1cccc(CC)c1/C=C/c1cncc(C(=O)NC)c1	2.29	2.03	–	1.99	1.71	-1.8	0.86	6.02	8.91	1	0.22	2.9	0.24	1.07	2.14	-2.51	4.63	3.18	4.94	1.51
c1ccc(-c2n[nH]cc2-c2ccnc(-c3ccc(OCCN4CCOCC4)cc3)c2)nc1	3.99	6.98	4.5	0.47	-0.22	6.96	5.88	13.7	60.8	0.56	2.31	-0.77	8.41	-3	-2.32	7.8	10.4	1.7	9.5	-0.05
N#Cc1ccc(Oc2nccc(-c3c(-c4ccc(F)cc4)ncn3C3CCNCC3)n2)cc1	0.22	3.07	3.3	1.47	0.75	-3.92	1.56	3.95	4.78	6.17	6.19	2.91	2.36	3.26	4.72	-0.39	-1.19	3.86	6.11	4.74
CCN(CC)Cc1ccc(Nc2nccc(-c3cnn4ncccc34)n2)cc1	-0.21	4.71	4.83	6.24	20.9	-3.13	14.2	7.19	39.1	64.8	93.1	1.8	4.13	19.4	80.9	8.63	61.5	1.35	15.3	4.48

Source: ChEMBL document CHEMBL1961873, “Compounds: GSK PKIS; Assays: Nanosyn kinase panel” (2012)
